Rin1 Abl inh: blocks binding of human Rin1 to Abl; P00519+Q13671; TR-FRET Rin1/Abl binding, biochemical; inhibition, % at 7.35 µM; hit rate 0.4% among 360,000; AID 588664; in the data active = inhibition above about 5%, passing the limit was not always enough
Hck Nef HTS: human Hck-Nef kinase inhibition; P08631; Recombinant Hck-YEEI plus Nef, Z-Lyte FRET kinase assay; inhibition, % at 20 µM; hit rate 0.68% among 220,000;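 active = Hck-Nef kinase inhibition above about 50%, limit read from the data; inactive = inhibition below that limit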;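 also: 0% = DMSO with Hck plus Nef and 100% = Hck alone without Nef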
LYPLA1 inh: LYPLA1 (human) inhibition in PME1 counter-screen | O75608 | recombinant LYPLA1, FP-Rh probe fluorescence polarization | inhibition, % at 5.9 µM | hit rate 0.16% among 320,000 | AID 2174;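 active = inhibition above the mean of all tested compounds plus 3 SD, set per campaign, cut at about 14% in these data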;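 also: inhibitors block serine hydrolase probe labeling of LYPLA1 so polarization falls; 0% = enzyme with DMSO and 100% = wells lacking LYPLA1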
p97 inhibitor: inhibitors of human p97 ATPase. P55072. inhibition, % at 8 µM. recombinant p97 ATPase, Kinase-Glo ATP luminescence, 3 h. AID 1481. hit rate 0.42% among 220,000; in the data active = inhibition above about 15%;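 also: 0% = DMSO vehicle and 100% = wells lacking enzyme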
PREPL inhibitor: human PREPL enzyme inhibition | inhibition, % at 5.96 µM | Q4J6C6 | hit rate 0.68% among 320,000 | AID 2751 | recombinant PREPL, fluorescence polarization activity-based probe; in the data active = inhibition above about 43%;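 also: 0% = enzyme with DMSO and 100% = wells lacking enzyme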
Target sequence (Q4J6C6 whole entry, looked up): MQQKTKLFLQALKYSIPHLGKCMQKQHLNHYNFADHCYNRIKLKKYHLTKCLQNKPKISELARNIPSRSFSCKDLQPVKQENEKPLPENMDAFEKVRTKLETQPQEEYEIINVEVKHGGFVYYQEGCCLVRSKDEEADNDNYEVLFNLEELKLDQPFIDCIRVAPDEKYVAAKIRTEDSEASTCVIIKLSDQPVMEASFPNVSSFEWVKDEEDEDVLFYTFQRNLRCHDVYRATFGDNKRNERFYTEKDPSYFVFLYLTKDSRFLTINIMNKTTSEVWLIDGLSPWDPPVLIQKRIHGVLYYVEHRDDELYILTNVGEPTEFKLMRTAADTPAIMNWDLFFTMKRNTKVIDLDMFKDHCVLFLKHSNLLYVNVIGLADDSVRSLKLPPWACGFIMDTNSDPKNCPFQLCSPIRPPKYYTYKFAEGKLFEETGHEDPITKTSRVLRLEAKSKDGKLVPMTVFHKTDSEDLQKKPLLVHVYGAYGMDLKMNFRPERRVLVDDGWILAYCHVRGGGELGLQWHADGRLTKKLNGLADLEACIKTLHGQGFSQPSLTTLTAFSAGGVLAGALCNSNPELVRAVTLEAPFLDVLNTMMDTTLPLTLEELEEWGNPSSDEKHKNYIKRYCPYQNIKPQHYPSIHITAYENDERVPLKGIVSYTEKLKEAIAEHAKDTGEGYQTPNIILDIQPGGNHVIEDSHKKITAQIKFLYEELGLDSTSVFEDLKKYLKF
LYPLA2 inh: LYPLA2 (human) inhibition in PME1 counter-screen. inhibition, % at 5.9 µM. hit rate 0.38% among 320,000. AID 2177. recombinant LYPLA2, FP-Rh probe fluorescence polarization. O95372;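 active = inhibition above the screen-wide mean plus 3 SD, limit set per campaign, cut at about 26% in these data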;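 also: 0% = LYPLA2 with DMSO and 100% = wells lacking LYPLA2 enzyme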
p97 confirm: confirmation of human p97 ATPase inhibitors; shares compounds with p97 inhibitor; recombinant p97 ATPase, Kinase-Glo ATP luminescence; inhibition, % at 8 µM; hit rate 44% among 760; AID 1517;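 active = percent inhibition of p97 ATPase above a set limit, the primary screen's mean plus 3 SD, cut at about 15% in these data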;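 also: 0% = DMSO wells and 100% = wells lacking p97 protein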
* hit, by the source's call; . = no result given. Sampled rows, rich in hits. Any-hit rate of the full collection: about 1.7%.

SMILES	Rin1 Abl inh	Hck Nef HTS	LYPLA1 inh	p97 inhibitor	PREPL inhibitor	LYPLA2 inh	p97 confirm
Cc1ccc(N/C(C(Cl)=C(Cl)Cl)=C(/Cl)[N+](=O)[O-])c(C)c1	-0.7	3.4	.	19.5*	.	.	21.3*
COc1ccc(N(C(=O)C(C)C)S(=O)(=O)c2ccc3ccccc3c2)cc1	-1.8	.	-2.9	.	3.1	-0.8	.
O=C(NCCCN1CCCC1=O)c1ccc(NS(=O)(=O)c2ccc(F)cc2)cc1	-0.4	.	-0.5	.	5.6	-0.8	.
c1ccc2sc(N3CCOCC3)nc2c1	-5.5	-0.7	-1.2	-1.2	-1.1	8.2	.
N#C/C(=C(/O)CCl)c1nc2ccccc2[nH]1	-7.1	1.2	-2.5	38.0*	50.0*	-7.3	29.7*
Cc1[nH]c2ccccc2c1/C=N\NC(=O)CNc1ccc2c(c1)OCO2	1.3	24.3	2.7	6.5	28.7	-0.8	.
COc1ccc(OC)c(NC(=O)COc2ccc(S(=O)(=O)N3CCCC3)cc2)c1	4.0	.	-3.5	.	4.4	-6.0	.
O=[N+]([O-])c1cccc2cnccc12	-3.1	.	.	.	.	.	.
Cc1nn(-c2ccc(N3CCCCC3)nn2)c(C)c1CCC(=O)Nc1cc(F)ccc1F	3.2	.	2.1	.	10.4	11.5	.
CCC(C)c1ccc(C2C3=C(Nc4nc(N)[nH]c(=O)c42)c2ccccc2C3=O)cc1 (stereo not given)	-2.3	28.1	-14.7	15.4*	0.7	-10.7	5.4
CN(CC(=O)Nc1ccccc1Cl)C(=O)COC(=O)c1ccc([N+](=O)[O-])s1	3.5	.	.	.	15.7	.	.
CCOC(=O)c1ccc(N(C(=O)c2cnccn2)C(C(=O)NC2CCCCC2)c2cn(C)nc2C)cc1 (stereo not given)	-0.1	1.1	-2.5	22.3*	-14.6	-2.1	8.9
CC(C(=O)c1ccc(-c2ccccc2)cc1)[n+]1cccc(NC(=O)c2ccccc2)c1 (stereo not given)	1.0	16.4	0.2	19.5*	-23.6	4.4	17.6*
CC1=NN(c2ccc(Cl)cc2)C(=O)C1C(c1ccccc1O)c1c(C)[nH]n(-c2ccc(Cl)cc2)c1=O (stereo not given)	1.1	0.1	6.9	32.3*	5.1	21.5	7.7
CSc1ccc(CN(C)C(=O)COc2ccc(C(=O)c3ccccc3)cc2)cc1	-1.0	.	-0.3	.	-0.6	4.8	.
COCC(=O)Nc1nc(-c2ccc(C)cc2)c(C)s1	-0.5	-18.7	3.7	0.8	-13.1	0.5	.
CCCCn1c(NC(C)=O)c(C#N)c2nc3ccccc3nc21	-0.6	49.2	-1.6	29.9*	-0.8	-1.8	4.4
CCOC(=O)c1c(CC(C)C)csc1NC(=O)c1ccccc1C(=O)O	-2.6	22.4	-4.6	18.2*	14.9	-3.5	21.6*
COc1ccc2cc1Oc1ccc(cc1)C[C@H]1c3c(cc(OC)c4c3Oc3c(ccc5c3[C@H](C2)N(C)CC5)O4)CCN1C	2.6	.	.	.	14.6	.	.
CCCCN1CC(O)=C(c2nc(-c3ccc(Cl)cc3)cs2)C1=N	-2.1	0.7	0.6	4.9	19.7	5.3	.
COCCCN(C(=O)c1cc2c(s1)CCCCC2)c1c(N)n(Cc2ccccc2)c(=O)[nH]c1=O	-3.5	.	-0.3	.	-8.6	-5.0	.
C[C@H](CO)N1C[C@H](C)[C@@H](CN(C)C)Oc2c(NS(=O)(=O)c3ccccc3)cccc2C1=O	0.7	.	.	.	3.1	.	.
O=C(O)CCc1nc(-c2ccc(Cl)cc2)no1	-1.7	-0.3	1.0	19.9*	-4.8	8.1	4.2
NC(=O)COC(=O)Cc1coc2cc3c(cc12)CCC3	3.6	21.4	1.8	4.7	1.4	11.5	.
O=C(CCc1nc2ccccc2c(=O)[nH]1)N1CCN(S(=O)(=O)c2ccc(Cl)c(C(F)(F)F)c2)CC1	-1.3	.	-0.1	.	1.5	0.2	.
SMILES	Rin1 Abl inh	Hck Nef HTS	LYPLA1 inh	p97 inhibitor	PREPL inhibitor	LYPLA2 inh	p97 confirm
O=c1cc(N=Nc2ccc(Cl)cc2)[nH]c(=O)[nH]1	-5.4	1.9	0.9	28.3*	-4.2	-0.9	15.2*
S=c1[nH]nc(-c2ccc(Cl)cc2)n1/N=C/C=C/c1ccco1	-1.4	15.3	-1.9	15.9*	-53.4	-2.5	7.4
C[n+]1cccc2cccc([O-])c21	-22.1	19.3	.	36.8*	.	.	19.6*
CCCCOc1ccccc1NC(=O)c1ccco1	3.0	0.9	2.3	2.4	2.4	2.6	.
Cc1ccc(-n2nc(C)c3c2OC(N)=C(C#N)C3c2ccc(F)cc2)cc1 (stereo not given)	1.1	1.7	3.5	19.7*	9.5	3.2	2.1
COC(=O)c1ccccc1NC(=S)NC(=O)C1CCCCC1	-0.9	8.1	-0.6	17.6*	4.0	-4.4	18.9*
CC1CCCC(C)N1C(=O)COC(=O)Cc1ccc(F)cc1 (stereo not given)	1.3	.	3.9	.	7.8	-3.1	.
Cc1cn([C@H]2C[C@H](O)[C@@H](CCC(=O)NCCN3CCCCC3)O2)c(=O)[nH]c1=O	-1.4	.	.	.	.	.	.
Cc1ccc(NC(=O)CN(C)C(=O)CSc2nc3ccccc3c(=O)n2Cc2ccco2)cc1	2.4	1.6	-2.2	19.4*	-16.6	0.8	7.1
CN1CCN(c2nc(Nc3ccc(F)cc3)nc(Nc3ccc(F)cc3)n2)CC1	-4.8	.	-7.1	.	3.3	-4.9	.
O=C(NCC(=O)N1CC=C(c2ccccc2)CC1)c1ccc(F)cc1	1.3	.	.	.	13.2	.	.
CCc1ccccc1NC(=O)NNC(=O)CCc1ccc(OC)cc1	-1.2	.	.	.	.	.	.
COC(=O)c1sc(-c2cccs2)cc1NC(=O)/C=C/C(=O)O	-1.1	-9.3	-0.4	24.8*	12.8	-6.7	22.5*
CCOc1cc(C)c(S(=O)(=O)NCCCn2ccnc2)cc1C	2.8	.	-0.6	.	0.8	2.6	.
CCn1nc([N+](=O)[O-])c(C(C#N)c2nc3cc(C(F)(F)F)ccc3s2)c(Cl)c1=O (stereo not given)	-0.4	3.2	0.5	34.8*	35.2	17.4	41.8*
Cc1ccc(C(=O)N[C@H](C(=O)NC2CCCCCCC2)C(C)C)cc1	3.9	.	3.4	.	15.1	5.4	.
O=C(NCCCO)Nc1ccc2nc(-c3ccco3)c(-c3ccco3)nc2c1	.	2.1	-8.4	25.4*	27.6	3.7	22.5*
Cn1c(SCc2cccnc2)nc2c(c1=O)SCC2	-0.8	-18.6	-1.4	0.9	1.5	-1.9	.
CC(C)N(CC(N)=O)C(=O)Cc1coc2cc3c(cc12)CCC3	1.5	1.9	2.4	25.9*	0.3	3.0	9.1
Cc1[nH]n(-c2ccccc2)c(=O)c1C(=O)c1ccc([N+](=O)[O-])cc1	-1.9	22.4	-1.5	-1.7	5.4	-3.4	.
Cc1cccn2c(=O)c3cc(C(=O)NC4CCCCC4)n(C)c3nc12	-1.4	.	0.6	.	6.4	-0.9	.
CC(C)Cc1nn2c(N)c(/C=C3\C=Nc4ccccc43)c(=O)nc2s1	-1.0	16.7	-9.6	16.3*	5.2	-1.6	11.6
Cc1ccccc1Oc1nc2c(C)cccn2c(=O)c1/C=C(\C#N)C(=O)NC1CCS(=O)(=O)C1 (stereo not given)	1.9	8.7	0.4	15.4*	-5.1	-1.0	7.3
CCn1nc(CC(=O)Nc2nnc(CC(=O)N3CCOCC3)s2)c2ccccc2c1=O	-2.2	2.0	3.5	19.9*	-3.3	-0.4	8.0
O=C(O)C1=CC[C@@H](c2ccc(Cl)cc2)N(S(=O)(=O)c2ccc(Cl)cc2)C1	2.9	.	-3.6	.	0.2	2.6	.

Assay outcomes as filed in PubChem BioAssay.
